Assay results taken from PubChem BioAssay (Tox21).
Calls of active or inactive are those of the source. Calls follow the shape of the dose curve; as a rule, active = well fitted curve in the direction sought with a large enough effect in the repeat runs; inconclusive = weak or mixed curves; inactive = flat fitted curve, though single readings scatter.

Test: qHTS assay to test for compound auto fluorescence at 535 nm (green) in HepG2 cells (AID 720675)
Settings: green autofluorescence 485/535 nm, 1 h; series mostly up to 91.3 µM; fluorescence, % of fluorescein control: at the top concentration
Source text: National Center for Advancing Translational Sciences [NCATS]
NIH Chemical Genomics Center [NCGC]
U.S. Environmental Protection Agency [EPA]
National Institutes of Environmental Health Sciences [NIEHS]
National Toxicology Program [NTP]
U.S. Food and Drug Administration [FDA]
Compound auto fluorescence often interferes with screening of the compound library against various biological targets and signaling pathways. Some of these compounds may have fluorophoric properties. Such properties may interfere with the assay outputs resulting in false positives and/or negatives. To decrease such complications and ensure the compound activities are relevant in terms of biological response, the Tox21 10K compound library was screened for auto fluorescence.
From the fluorophores used as reporter signals in our screening assays, the auto fluorescence equivalencies of compounds against three fluorophores have been evaluated: Triamterene, Fluorescein and Rose Bengal sodium for blue, green and red fluorescence, respectively. The fluorescence intensities were measured using Excitation/Emission wavelengths at 405/460nm, 485/535nm and 540/590nm for blue, green and red labels, respectively. This assay includes the green fluorescence data.
Tox21 Assay Protocol Summary:
2,000 HepG2 cells in 5 uL of culture medium (MEM containing 10% FBS) per well were dispensed into black wall/clear bottom 1536-well plates using a Multidrop Combi Dispenser (ThermoFisher Scientific, Waltham, MA). The assay plates were incubated overnight at 37 C to allow cell attachment to the well bottom, followed by the transfer of 23 nL compound or DMSO vehicle by a pintool work station (Kalypsys , San Diego, CA). After the assay plates were incubated for 1 hr at 37 C and 5% CO2, fluorescence intensities in the assay plates were measured by an Envision (PerkinElmer, Shelton, CT) plate reader using three labels for measuring blue, green and red fluorescence at […] 460, 535 and 590 nm respectively.
% is scaled to controls: 0 for no effect and ±100 for the full control effect.

Structure (SMILES)	fluorescence, % of fluorescein control	outcome
C1=COCCC1	0.0393% (inactive)	–
CCC(C)CCCC(C)(C)O (stereo not given)	-0.0215% (inactive)	–
COc1ccc(/C=C/S(=O)(=O)NC(=O)c2ccc(C)cc2Cl)cc1	-0.106% (inactive)	–
c1ccc(CN(Cc2ccccc2)Cc2ccccc2)cc1	0.0081% (inactive)	–
O=C1c2ccccc2C(=O)C1c1ccc2ccccc2n1	-0.0318% [at 46 µM] (inactive)	–
S=c1[nH][nH]c(=S)s1	-0.0833% (inactive)	–
CCc1ccc(C(=O)C(C)CN2CCCCC2)cc1 (stereo not given)	-0.0185% [at 46 µM] (inactive)	–
N#CCCCC(C#N)CCC#N (stereo not given)	0.0029% (inactive)	–
C=C[Si]1(C)O[Si](C)(C=C)O[Si](C)(C=C)O[Si](C)(C=C)O1 (stereo not given)	0.0011% (inactive)	–
CCC(=O)O[C@@H]1C[C@H]2CC[C@]1(C)C2(C)C	-0.101% (inactive)	–
CCCCOC(=O)C(C)Oc1ccc(Oc2ccc(C(F)(F)F)cn2)cc1 (stereo not given)	0.004% (inactive)	–
CC(=O)Nc1cccc(N)c1	-0.264% [at 95.7 µM] (inactive)	–
CCCCCCCCOCCCN	0.0319% (inactive)	–
Nc1ccc(C(=O)Oc2ccccc2)c(O)c1	0.035% [at 46 µM] (inactive)	–
C=C(C)C(=O)OCCCCCCCCCCOC(=O)C(=C)C	-0.0049% (inactive)	–
O=C(O)COCC(=O)O	0.148% (inactive)	–
O=C(c1ccc(Cl)cc1)c1ccc(Cl)cc1	0.017% (inactive)	–
O=C1CCCN1CCO	0.0201% (inactive)	–
COc1cc(CNC(=O)CCCC/C=C/C(C)C)ccc1O	–	inactive
CCc1c(C)[nH]c2c1C(=O)C(CN1CCOCC1)CC2 (stereo not given)	0.0551% [at 18.6 µM] (inactive)	–

Structure (SMILES)	fluorescence, % of fluorescein control	outcome
O=[N+]([O-])c1ccc(Cl)cc1Cl	0.0209% (inactive)	–
CC(C)(C)NCC(O)COc1ccc(NC(=O)NC2CCCCC2)cc1 (stereo not given)	0.074% [at 46 µM] (inactive)	–
CC(C)Oc1ccccc1O	-0.023% (inactive)	–
CC1(C)CC(O)CC(C)(C)N1[O]	0.0651% (inactive)	–
Nc1cccc2c(=O)[nH][nH]c(=O)c12	-0.0248% (inactive)	–
Clc1cccc(C(c2ccc3nc[nH]c3c2)n2ccnc2)c1 (stereo not given)	0.017% [at 46 µM] (inactive)	–
[O-][n+]1ccc(Cl)cc1	-0.0281% [at 95.7 µM] (inactive)	–
CCCCCO	0.0178% (inactive)	–
Cc1ccc(NC=O)c(C)c1	-0.017% (inactive)	–
COc1cccc([C@H](O)C2CCN(CCc3ccc(F)cc3)CC2)c1OC	-0.0079% (inactive)	–
c1ccc(-c2ccc(-c3ccccc3)cc2)cc1	-0.0708% [at 18.6 µM] (inactive)	–
CC(=O)Nc1ccccc1O	0.133% (inactive)	–
CCCC1CCOC(C)S1 (stereo not given)	-0.0074% (inactive)	–
CC(CCl)OC(C)CCl (stereo not given)	0.298% (inactive)	–
Nc1ccccc1Nc1ccccc1	1.05% (inactive)	–
Cc1c(N=C=O)cccc1N=C=O	0.0701% [at 95.7 µM] (inactive)	–
CCCN(C1CCN(C(=O)C2CCNCC2)CC1)[C@@H]1CCc2ccc(OC)cc2C1	-0.16% (inactive)	–
Clc1cc(Cl)c2c(c1)N=C1CCCCCN1C2	0.0107% [at 46 µM] (inactive)	–
Cc1ccc2c(Cl)cc(Cl)c(O)c2n1	0.0663% [at 46 µM] (inactive)	–
CC(C)=CCC/C(C)=C/C=N/O	0.0929% (inactive)	–
